CHX counter: Cycloheximide Counterscreen for Small Molecule Inhibitors of Shiga Toxin. cell reporter, cycloheximide protein synthesis inhibition counterscreen. max response, %. 300,000 tested, 12% active. AID 2314, 2010; in the data active = max response mostly above about 13%, no sharp cut-off; inactive = mostly below about 14%; also: read at 38.3 µM for the half of the compounds with a filed dose; 0% is about no effect
Pf growth 48h: Primary qHTS for delayed death inhibitors of the malarial parasite plastid, 48 hour incubation. AID 504832, 2011. Potency, µM (highest dose often 28.7 µM), inactives show top-dose activity change, negative = inhibition, hits mostly inhibitors. 310,000 tested, 5.9% active. P. falciparum luciferase growth in erythrocytes, 48 h; also: potency is read from the fitted curve at half-maximal effect; % is scaled to controls: 0 for no effect and ±100 for the full control effect
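Luciferase-expressing parasites in RBCs, 2% Hct / 0.1% parasitemia final; RPMI 1640 + 0.5% Albumax; 37 C, 5% CO2, one generation; luminescence read-out, lower signal = inhibition.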
Sm TGR block: qHTS Assay for the Inhibitors of Schistosoma Mansoni Peroxiredoxins | Schistosoma mansoni thioredoxin glutathione reductase (TGR), Q962Y6 | purified TGR, DTNB reduction, TNB absorbance 405 nm | Potency, µM (series often up to 114 µM), for the others: at the highest dose activity change, negative = inhibition, actives largely listed as inhibitors | 360,000 tested, 3% active | AID 485364, 2010; also: potency is read from the fitted curve at half-maximal effect; % is scaled to controls: 0 for no effect and ±100 for the full control effect; nearly all actives have a fitted effect of over 60% in size
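TGR 20 nM + NADPH 100 uM (dispensed conc.), cpd preinc 15 min RT; start with NADPH (500 uM addition) then DTNB (15 mM addition). Kinetic TNB absorbance, 405 nm filter. Four-parameter Hill fit across titration.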
Shiga toxin inh: A qHTS for Small Molecule Inhibitors of Shiga Toxin. AID 2315, 2010. Vero cells, Shiga toxin protein synthesis inhibition reporter. inhibition, % at 38.7 µM. 290,000 tested, 9.2% active; in the data active = inhibition mostly above about 28%, no sharp cut-off; inactive = mostly below about 43%; also: 0% is about no effect
NS1 inh: qHTS Assay for Inhibitors of Influenza NS1 Protein Function; AID 2326, 2010; Potency, µM (doses to about 46.1 µM), inactives show at the top dose activity, positive = more growth; 270,000 tested, 0.4% active; calls by dose curve; also: potency is read from the fitted curve at half-maximal effect; actives are rising curves; nearly all actives have a fitted effect of over 50% in size
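A cell-based growth assay was used: compounds that relieve NS1-induced slow growth of budding yeast raise OD600. Assay medium was yeast nitrogen base with ammonium sulphate and -URA supplement, pH 6.0, with 2% galactose.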
Pf growth 96h: Primary qHTS for delayed death inhibitors of the malarial parasite plastid, 96 hour incubation. P. falciparum luciferase reporter growth, 96 h. Potency, µM (titrated, usually from 28.7 µM), inactives show at the top dose activity change, negative = inhibition, actives largely listed as inhibitors. 320,000 tested, 6.9% active; also: potency is read from the fitted curve at half-maximal effect; % is scaled to controls: 0 for no effect and ±100 for the full control effect
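Parasite growth measured via integrated firefly luciferase reporter in P. falciparum. Infected erythrocytes at 2% hematocrit, 0.05% parasitemia final were treated 96 hours at 37 C under 5% CO2, and luminescence was read.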
* = called active by the depositor; ? = inconclusive; . = no result shown; + = active, no number; [ ] = another dose, or the depositor's remark. This is a sample that favours compounds with a hit; in the whole collection about 21% have one here. Unless noted, calls follow the shape of the dose curve; as a rule, active = well fitted curve in the direction sought with a large enough effect; inconclusive = small, poorly fitted or top-dose-only effect, or another doubt; inactive = no such curve, though single readings can be large; an effect the other way counts as inactive or inconclusive.

SMILES | CHX counter | Pf growth 48h | Sm TGR block | Shiga toxin inh | NS1 inh | Pf growth 96h
O=c1ccc2ccc(Oc3ccc([N+](=O)[O-])cc3[N+](=O)[O-])cc2o1 | -4 | 0% | 40µM* | 3 | -8% | -16%
CCN(CC)C(=O)CSc1nc2c(sc(=S)n2-c2ccccc2OC)c(=O)n1-c1ccccc1 | 0 | 12µM* | 18% | -16 | 0% | ?
CC(C)(C)c1ccc(C(=O)CCC(=O)OCC(=O)NCCc2ccc(S(N)(=O)=O)cc2)cc1 | . | -25% | -8% | . | . | ?
O=C1CSC(=S)N1c1cccnc1 | -2 | . | 5%[11.4 µM] | -28 | -80% | 13µM*
Nc1ccc2c(c1)C(=O)c1ccccc1C2=O | . | 91% | 5% | . | . | 132%
COc1ccc(/C=C(\NC(=O)c2ccccc2)C(=O)OC[C@@H]2CCC[N+]3(C)CCCCC23)cc1OC (some centres undefined) | -1 | ? | -3% | -5 | . | -14%
CCCCN(C(=O)CCSc1ccc(F)cc1)c1c(N)n(Cc2ccccc2)c(=O)[nH]c1=O | . | 12µM* | -6% | . | . | 12µM*
Cc1ccc(S(=O)(=O)N2CCN(C(=O)COC(=O)Cc3ccc(Cl)cc3)CC2)c(C)c1 | . | ? | -3% | . | . | ?
COc1cc(C(=O)OCc2cc(=O)n3nc(C(C)C)sc3n2)cc(OC)c1OC | . | . | -7% | . | . | .
O=C(Nc1nc2ccccc2n1CCOc1ccccc1Cl)c1ccccc1 | . | . | 6% | . | . | .
Brc1ccccc1C1=Nn2c(nnc2-c2ccco2)SC1 | -1 | 2% | -27% | 16 | -4% | 0%
Cc1ccc2c(C)c(C(=O)Nc3ccc(S(=O)(=O)Nc4onc(C)c4C)cc3)oc2c1 | 55* | 12% | -18% | 89* | 7% | 9.3µM*
O=C(Cc1cccs1)NCc1cccc(F)c1 | 27 | 76% | 2% | 41* | . | -3%
CCC(C)NC(=O)C1CCN(C(=O)c2cc3sccc3n2Cc2ccc(Cl)cc2)CC1 (centres undefined) | . | . | 10% | . | . | .
Brc1ccc(CSc2ncnc3nc[nH]c23)cc1 | 16* | 32% | -6% | 18 | ? | -41%
CSc1ccccc1OCc1cc(C(=O)NCc2cnc(C)cn2)no1 | 7 | 47% | -22% | -5 | -20% | 29%
N=c1c2c(-c3ccccc3)c(-c3ccccc3)n(Cc3ccccc3)c2ncn1CCO | -10 | 4.1µM* | -10% | -8 | -4% | ?
O=C(c1cc(-c2ccccn2)nc2ccc(Br)cc12)N1CCN(S(=O)(=O)c2ccccc2)CC1 | -1 | ? | . | 2 | 4% | 57%[5.75 µM]
O=C(COC(=O)c1cncc(Br)c1)NC1CC1 | 16* | . | -2% | -14 | 0% | 36%
CCc1ccccc1NC(=O)c1ccc([N+](=O)[O-])s1 | -6 | ? | ? | -5 | . | ?
CCn1cc(C(=O)O)c(=O)c2cc(F)c(N3CCN(C(=O)Nc4ccccc4)CC3)cc21 | -2 | 0.47µM* | -1% | -7 | -37% | 5%
Cc1cccc(CS(=O)(=O)c2ncc(Cl)c(C(=O)NCc3ccc4c(c3)OCO4)n2)c1 | 8 | 7% | 6.3µM* | 12 | -1% | 15%
CC(C)C[C@H](NC(=O)[C@H](CC(C)C)NC(=O)[C@@H](Cc1c[nH]c2ccccc12)NC(=O)[C@H](Cc1ccccc1)NC(=O)[C@@H](Cc1c[nH]c2ccccc12)NC(=O)[C@H](CCC(N)=O)NC(=O)[C@H](CCC(N)=O)NC(=O)[C@@H]1CCCN1C(=O)[C@H](CCCCN)NC(=O)[C@@H]1CCCN1C(=O)[C@H](N)CCCN=C(N)N)C(N)=O | -3 | . | . | -7 | . | .
Cc1[nH]c2ccccc2c1C(=O)CN1CC(C)OC(C)C1 (centres undefined) | -3 | 0% | 32µM* | 23 | -1% | -10%
N#CC1(NC(=O)COC(=O)c2cc(O)c3ccccc3c2O)CCCCC1 | . | ? | 22µM* | . | . | 12µM*
SMILES | CHX counter | Pf growth 48h | Sm TGR block | Shiga toxin inh | NS1 inh | Pf growth 96h
CC(=O)Nc1ccn(-c2ccccc2)n1 | 31* | 23% | -8% | 52* | 2% | ?
CN1CC(=O)N(CC(=O)Nc2ccc3c(c2)CCC3)C1=O | 3 | 15% | 0% | 43 | . | ?
CCOC(=O)c1sc2cccc(F)c2c1S(=O)(=O)N1CCN(c2cccc(Cl)c2)CC1 | . | . | -10% | . | . | .
Fc1ccc(Nc2ccnc(Nc3ccc(F)cc3)n2)cc1 | 72* | 2.3µM* | 3% | + | -50% | ?
O=C(CS)Nc1ccc2ccccc2c1 | 15 | 2% | -35% | 49 | 1% | 5%
CCOc1ccc2nc(SCC(=O)N(CC(C)C)c3c(N)n(Cc4ccccc4)c(=O)[nH]c3=O)[nH]c2c1 | . | ? | -9% | . | . | 12µM*
O=C(O)/C=C/c1ccc(-c2cccc(C(F)(F)F)c2)o1 | 16 | -7% | 0% | 37 | . | 10%
C=CCN(CC=C)S(=O)(=O)c1ccc(NC(=S)NC(=O)Cc2ccc(OC)cc2)cc1 | -1 | 7% | -24% | 17 | -1% | 90%
COc1ccc(S(=O)(=O)N2CCC(C(=O)NCCC(=O)Nc3cccc(Cl)c3)CC2)cc1 | -3 | 0% | -4% | -5 | -1% | 24%
Cc1[nH]c2ccccc2c1C(=O)CN1CCC2(CC1)OCCO2 | 9 | 0.93µM* | 45µM* | -2 | -6% | 0%
CC1=CC(C)C(CN(CCC[N+](C)(C)C)C(=O)Nc2ccccc2)C(C)C1 (centres undefined) | 8 | ? | 3% | 16 | -5% | 12µM*
CC(=O)NC(NC(=S)Nc1ccc(N=Nc2ccccc2C)cc1C)C(Cl)(Cl)Cl (centres undefined) | 29* | ? | 1% | 114* | -11% | 89%
COc1ccc(-c2cc(C(=O)N3CCN(c4ccccc4F)CC3)c3ccccc3n2)c(OC)c1 | 5 | ? | -13% | -6 | 15% | -12%
COc1ccc(CN=C(Nc2ccccc2)SC2CC(=O)N(C)C2=O)cc1 (centres undefined) | 4 | 17% | -3% | -9 | 6% | -12%
CC(/C=C(\C)Nc1ccccc1)=Nc1ccccc1 | 26* | 116% | -4% | 23 | 1% | 45%
CC(C)(C)C1(O)CC(C(F)(F)F)=NN1C(=O)Cc1ccc([N+](=O)[O-])cc1 (centres undefined) | 0 | ? | -2% | 47 | . | ?
O=C(Cc1cccs1)NCc1cccc(Cl)c1 | 41* | 79% | 1% | 89* | 0% | 8%
